Test results taken from PubChem BioAssay AID1159580 (chemical genetic matrix, 2015).
Several values for one entry are separate records, joined by “and”; a condition that tells them apart may be missing. Identical values can stand only once. Out of some 5,500 compounds screened, about 2,000 (36%) were called active. Inconclusive results (about 18%) are left out. Cut-off read from the data, not from the text of the source: active = normalized growth mostly below about 0.91 (no sharp cut-off); inconclusive = no clear call, values can overlap the other calls; inactive = mostly above about 0.92. Some of the results follow.

Assay: chemical genetic growth profiling, strain panel (AID 1159580);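 note: tested at 20 µM; growth read once vehicle control cultures reached saturation at 30 °C; 1 = growth at the plate median or of vehicle wells; lower values mean less growth of the strain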
Details: S. cerevisiae deletion strains, growth OD

Measured: normalized growth

C=CC1=C(C(=O)O)N2C(=O)[C@@H](NC(=O)/C(=N/O)c3csc(N)n3)[C@H]2SC1
inactive: locus YAL013W, strain DEP1, hits give low values 1 | locus YAL021C, strain ccr4, hits give low values 1.01 | locus YAL026C, strain drs2, hits give low values 1.02 | locus YAL030W, strain snc1, hits give low values 1.01 | locus YBL061C, strain skt5, hits give low values 1.03 | locus YBR009C, strain hhf1, hits give low values 1 | locus YBR021W, strain FUR4, hits give low values 1.02 | locus YBR023C, strain chs3, hits give low values 1.02 | locus YBR171W, strain sec66, hits give low values 1.03 | locus YBR229C, strain ROT2, hits give low values 0.992 | locus YBR231C, strain swc5, hits give low values 1.01 | locus YBR279W, strain paf1, hits give low values 1.01 | locus YCL011C, strain gbp2, hits give low values 1.04 | locus YCL016C, strain dcc1, hits give low values 1.03 | locus YCL029C, strain bik1, hits give low values 0.987 | locus YCL061C, strain MRC1, hits give low values 1.04 | locus YCL069W, strain vba3, hits give low values 1.02 | locus YCR088W, strain abp1, hits give low values 1.02 | locus YDL005C, strain med2, hits give low values 1.02 | locus YDL035C, strain GPR1, hits give low values 1.03 | locus YDL040C, strain nat1, hits give low values 1.01 | locus YDL074C, strain BRE1, hits give low values 1.04 | locus YDL101C, strain DUN1, hits give low values 0.991 | locus YDL134C, strain PPH21, hits give low values 0.99 | locus YDL185W, strain tfp1, hits give low values 0.99 | locus YDL192W, strain arf1, hits give low values 0.986 | locus YDR001C, strain nth1, hits give low values 1.02 | locus YDR069C, strain doa4, hits give low values 1.04 | locus YDR101C, strain arx1, hits give low values 0.99 | locus YDR137W, strain rgp1, hits give low values 1.03 | locus YDR150W, strain NUM1, hits give low values 1.01 | locus YDR159W, strain sac3, hits give low values 1.02 | locus YDR162C, strain NBP2, hits give low values 1.03 | locus YDR195W, strain ref2 1 | locus YDR297W, strain sur2, hits give low values 1.03 | locus YDR318W, strain mcm21, hits give low values 1.01 | locus YDR334W, strain swr1, hits give low values 1.02 | locus YDR335W, strain msn5, hits give low values 1.02 | locus YDR388W, hits give low values 0.995 | locus YDR392W, strain spt3, hits give low values 1.01 | locus YDR502C, strain sam2, hits give low values 0.993 | locus YEL003W, strain gim4, hits give low values 1.01 | locus YEL037C, strain rad23, hits give low values 1.02 | locus YEL061C, strain CIN8 (second series), hits give low values 1.01 | locus YEL061C, strain CIN8, hits give low values 1.01 | locus YER015W, strain faa2, hits give low values 1.02 | locus YER016W, strain bim1, hits give low values 1.02 | locus YER110C, hits give low values 0.978 | locus YER111C, strain swi4, hits give low values 1.01 | locus YER155C, strain BEM2 (second series), hits give low values 1.06 | locus YER155C, strain BEM2, hits give low values 0.994 | locus YER167W, strain BCK2, hits give low values 1 | locus YFR010W, strain ubp6, hits give low values 1.03 | locus YGL078C, strain dbp3, hits give low values 0.989 | locus YGL086W, strain mad1, hits give low values 0.999 | locus YGL167C, strain pmr1, hits give low values 1.01 | locus YGL173C, strain kem1, hits give low values 1.04 | locus YGL227W, strain vid30, hits give low values 1.01 | locus YGL240W, strain doc1, hits give low values 1.01 | locus YGL248W, strain PDE1, hits give low values 0.989 | locus YGL253W, strain hxk2, hits give low values 1.01 | locus YGR078C, strain PAC10, hits give low values 1.07 | locus YGR135W, strain pre9, hits give low values 0.991 | locus YGR229C, strain SMI1, hits give low values 1.06 | locus YGR252W, strain gcn5, hits give low values 1 | locus YHR013C, strain ard1, hits give low values 1.08 | locus YHR027C, strain rpn1, hits give low values 1.02 | locus YHR030C, strain SLT2, hits give low values 1 and 0.986 | locus YHR079C, strain IRE1 (second series), hits give low values 0.989 | locus YHR079C, strain IRE1, hits give low values 0.975 | locus YHR094C, strain hxt1, hits give low values 0.991 | locus YHR129C, strain ARP1, hits give low values 0.995 | locus YHR142W, strain chs7, hits give low values 1.01 | locus YHR200W, strain rpn10, hits give low values 0.988 | locus YIL066C, strain RNR3, hits give low values 1.01 | locus YIL073C, strain SPO22, hits give low values 1.04 | locus YIL125W, strain kgd1, hits give low values 0.991 | locus YIR030C, strain dcg1, hits give low values 0.989 | locus YJL092W, strain hpr5, hits give low values 1.02 | locus YJL095W, strain BCK1 (second series), hits give low values 1.01 | locus YJL095W, strain BCK1, hits give low values 1.01 and 0.982 | locus YJL115W, strain asf1, hits give low values 1.05 | locus YJL129C, strain trk1, hits give low values 1.02 | locus YJL134W, strain LCB3, hits give low values 0.995 | locus YJL154C, strain vps35, hits give low values 1.02 | locus YJL164C, strain tpk1, hits give low values 1.04 | locus YJL166W, strain qcr8, hits give low values 1.04 | locus YJL168C, strain set2, hits give low values 0.986 | locus YJL187C, strain SWE1 (second series), hits give low values 0.997 | locus YJL187C, strain SWE1, hits give low values 1.03 | locus YJR043C, strain POL32, hits give low values 1.01
